From PubChem BioAssay
NPC1 promoter act: activators of NPC1 promoter. 2.4% of 320,000 active. Potency, µM (top dose mostly 9.22 µM), for inactives: top-dose activation, most hits filed as activators. AID 485313. Huh7 NPC1 promoter luciferase reporter, 24 h; note: % of control where 0% means no effect; nearly all actives have a fitted effect of over 60% in size
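Luminescence read-out of NPC1 promoter-driven luciferase in stably transfected Huh7 cells; compounds delivered in DMSO and left 24 h at 37C, 5% CO2, qHTS titration format.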
SMN2 splice up: SMN2 splice variant enhancement. 2.8% of 210,000 active. Potency, µM (highest dose often 46.1 µM), inactives show top-dose activity change, positive = activation, most hits filed as activators. AID 1458. HEK293 SMN2-luciferase splicing reporter, luminescence, 30-36 h; note: % of control where 0% means no effect; nearly all actives have a fitted effect of over 55% in size
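HEK293 cells carry an SMN2 minigene-luciferase reporter in which exon 7 inclusion puts luciferase in frame. Cells were seeded at 2000 cells/well, attached for 10-12 hours, then exposed to compounds for 30-36 hours at 37C before ONE-Glo luminescence.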
FLuc modulator: firefly luciferase modulation, counter-screen for miR-21 project; P08659; purified FLuc, Km substrates, luminescence inhibition; Potency, µM (series often up to 57.5 µM), for inactives: at the top dose activity change, negative = inhibition, usual class: inhibitors; 6.9% of 360,000 active; AID 588342;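 note: plate controls were vehicle for no effect and reference inhibitor for full effect; nearly all actives have a fitted effect of over 55% in size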
Target sequence (P08659 whole entry, looked up): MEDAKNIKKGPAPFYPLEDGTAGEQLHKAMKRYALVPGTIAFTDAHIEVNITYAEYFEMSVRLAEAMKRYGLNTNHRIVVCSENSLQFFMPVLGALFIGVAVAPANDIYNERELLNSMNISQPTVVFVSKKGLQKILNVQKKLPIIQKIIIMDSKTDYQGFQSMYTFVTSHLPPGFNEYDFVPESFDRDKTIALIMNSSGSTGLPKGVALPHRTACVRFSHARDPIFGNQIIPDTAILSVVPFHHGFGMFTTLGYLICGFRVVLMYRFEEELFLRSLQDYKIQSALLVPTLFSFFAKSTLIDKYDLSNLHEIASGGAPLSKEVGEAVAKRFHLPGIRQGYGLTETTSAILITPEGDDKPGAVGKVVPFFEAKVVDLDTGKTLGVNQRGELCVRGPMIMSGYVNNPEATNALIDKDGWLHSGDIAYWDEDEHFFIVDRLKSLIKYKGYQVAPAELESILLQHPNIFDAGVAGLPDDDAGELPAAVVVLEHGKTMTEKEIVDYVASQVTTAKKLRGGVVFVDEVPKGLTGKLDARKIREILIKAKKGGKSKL
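Biochemical qHTS of compounds, final roughly 60 µM downward over six points, against 10 nM purified firefly luciferase using Km concentrations of substrates (10 uM D-luciferin, 10 uM ATP) in Tris acetate pH 7.5 buffer; luminescence output.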
KinaseGlo FLuc: counter-screen: inhibitors of Kinase-Glo firefly luciferase | Potency, µM (top dose mostly 38.3 µM), without a hit: top-dose activity change, negative = inhibition, usual class: inhibitors | AID 1379 | Kinase-Glo luciferase, ATP luminescence, 8 min | 0.28% of 200,000 active; note: % is set by controls: 0 for no effect and ±100 for the full control effect; nearly all actives have a fitted effect of over 60% in size
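Substrate mix (final 50 mM imidazole pH 7.2, 50 mM KCl, 7 mM MgCl2, 10 uM ATP, 0.01% Tween 20, 0.05% BSA) plus pin-tool compound, then Kinase-Glo detection mix; 8 min ambient, luminescence read.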
Rab9 prom act: activators of Rab9 promoter; Potency, µM (series often up to 9.22 µM), without a hit: at the top dose activation, negative = inhibition, actives largely listed as activators; Huh7 Rab9 promoter-luciferase reporter, luminescence, 24 h; 2.8% of 320,000 active; note: % of control where 0% means no effect; nearly all actives have a fitted effect of over 60% in size
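Luciferase signal after 10 min detection reagent at ambient indicates Rab9 promoter upregulation; stably transfected Huh7 cells were treated 24 h with compound in DMSO at 37 °C, 5% CO2.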
ELG1 genotoxic: inducers of genotoxicity in HEK293T ELG1-luciferase cells | AID 504466 | 1.3% of 330,000 active | HEK293T ELG1-luciferase reporter, luminescence, 16 h | Potency, µM (doses to about 46 µM), for inactives: at the highest dose activity change, positive = activation, actives largely listed as activators; note: % of control where 0% means no effect; nearly all actives have a fitted effect of over 60% in size
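Cells (2,000/well) expressing the ELG1-luciferase fusion are dosed by pin tool and kept 16 hr at 37 °C, 5% CO2. Signal comes from ONE-Glo luciferase reagent after 30 min at room temperature.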
* marks the source's active call; other numbers are inactive results. An excerpt weighted towards active compounds, which were near 7.3% of everything screened. Calls come from the whole dose curve; as a rule, active = well fitted curve in the direction sought with a large enough effect; inconclusive = small, poorly fitted or top-dose-only effect, or another doubt; inactive = no such curve, though single readings can be large; an effect the other way counts as inactive or inconclusive. Potency is the fitted concentration of half-maximal effect.

CCc1nc2oc3cc(OC)ccc3c(=O)c2c(=O)n1-c1ccccc1 was read as NPC1 promoter act inconclusive, SMN2 splice up 25µM*, FLuc modulator -10%, KinaseGlo FLuc 3%, Rab9 prom act inconclusive and ELG1 genotoxic inconclusive.
`COC(=O)c1ccc(C2c3c(oc4ccccc4c3=O)C(=O)N2c2nc(C)c(C(=O)OC)s2)cc1` (stereo not drawn) gave SMN2 splice up 12% and FLuc modulator -9%.
Screening COCCN(C(=O)Cc1cccs1)c1nnc(-c2ccncc2)s1 returned NPC1 promoter act -2%, SMN2 splice up 11%, FLuc modulator 4%, KinaseGlo FLuc 1%, Rab9 prom act 4% and ELG1 genotoxic 0%.
For O=C(NCc1ccc2c(c1)OCO2)c1ccccn1 the results were NPC1 promoter act 13%, SMN2 splice up 13%, FLuc modulator -13%, KinaseGlo FLuc -3%, Rab9 prom act 17% and ELG1 genotoxic 13%.
COC(=O)c1c(C)[nH]c(C(=O)/C=C/c2ccccc2Cl)c1C was read as NPC1 promoter act 2µM*, FLuc modulator inconclusive, Rab9 prom act inconclusive and ELG1 genotoxic 18%.
`O=C(NC1CCCCC1)c1ccccc1NC(=S)NC(=O)C1CCC1` gave NPC1 promoter act 0%, SMN2 splice up 12%, FLuc modulator -2%, KinaseGlo FLuc 6%, Rab9 prom act -6% and ELG1 genotoxic 2%.
Screening Cc1ccc(C(=O)Nc2ccc3c(c2)CCC3)cc1S(=O)(=O)N1CCOCC1 returned NPC1 promoter act inconclusive, SMN2 splice up inconclusive, FLuc modulator 17µM*, KinaseGlo FLuc -1%, Rab9 prom act 2.2µM* and ELG1 genotoxic inconclusive.
CCOC(=O)C1CCN(C2=NC(=O)/C(=C/c3ccc(OC)c(OC)c3)S2)CC1 was read as NPC1 promoter act -2%, FLuc modulator inconclusive, Rab9 prom act -6% and ELG1 genotoxic 1%.
CCOC(=O)c1cc(-c2ccccc2)n(-c2cccc(C(=O)Nc3cccc(SC)c3)c2)c1C was read as FLuc modulator 2%.
CCNC(=O)COc1ccc(-c2ccccc2)cc1 was read as NPC1 promoter act inconclusive, SMN2 splice up inconclusive, FLuc modulator 19µM*, KinaseGlo FLuc -4%, Rab9 prom act inconclusive and ELG1 genotoxic inconclusive.
`COc1cc(/C=C/c2ccc3cccc([N+](=O)[O-])c3n2)ccc1OCC(=O)O` gave NPC1 promoter act 1%, SMN2 splice up 6%, FLuc modulator 1.9µM*, KinaseGlo FLuc 2%, Rab9 prom act 2% and ELG1 genotoxic -1%.
`Cc1ccc(-c2cn3c(n2)sc2cc(C(=O)NCc4cccs4)ccc23)cc1` gave FLuc modulator -14%.
O=S(=O)(Nc1cccc(-c2ccc(N3CCCCCC3)nn2)c1)c1cccc(F)c1 was read as NPC1 promoter act 3.2µM*, FLuc modulator 2.4µM*, Rab9 prom act 3.2µM* and ELG1 genotoxic inconclusive.
COc1ccccc1-c1cc(C(=O)NC(C)C)no1 was read as NPC1 promoter act 3.2µM*, SMN2 splice up 29%, FLuc modulator 13µM*, KinaseGlo FLuc -6%, Rab9 prom act 2.8µM* and ELG1 genotoxic inconclusive.
Screening Cc1ccc(-n2cc(-c3ccccc3)[nH]c2=O)cc1F returned NPC1 promoter act 3.2µM*, SMN2 splice up 25µM*, FLuc modulator inconclusive, KinaseGlo FLuc -7%, Rab9 prom act 3.2µM* and ELG1 genotoxic inconclusive.
Screening CCOc1ccccc1NC(=O)Cn1c(=O)n(Cc2nc(C)no2)c(=O)c2ccccc21 returned FLuc modulator 0%.
Screening O=C(c1ccccc1)c1ccc(Cn2cc(-c3ccccc3)nn2)cc1 returned NPC1 promoter act -11%, FLuc modulator 13µM*, Rab9 prom act -16% and ELG1 genotoxic inconclusive.
For Cc1ccc(/C=N/NC(=O)c2cc(-c3ccc(C)o3)[nH]n2)cc1 the results were NPC1 promoter act -1%, FLuc modulator inconclusive, Rab9 prom act 0% and ELG1 genotoxic -2%.
For CCn1cc(Cl)c(C(=O)Nc2cc(C(=O)OC)cc(C(=O)OC)c2)n1 the results were NPC1 promoter act 0%, SMN2 splice up -9%, FLuc modulator 1%, KinaseGlo FLuc -1%, Rab9 prom act 5% and ELG1 genotoxic 1%.
